Results from PubChem BioAssay (Tox21).
Where “and” joins values, the source holds several entries; their conditions need not be identical. Equal entries are not always repeated. Records with an inconclusive call do not appear. A call without a number means that no potency is given here. Unmarked numbers belong to inactive results. Calls of active or inactive are those of the source. Calls come from the whole dose curve; as a rule, active = well fitted activation curve with a large enough effect in the repeat runs; inconclusive = weak or mixed curves; inactive = flat fitted curve, though single readings scatter.

Assay: Caspase-3/7 induction in HepG2 cells by small molecules, qHTS assay (AID 1346978); note: nearly all actives have a fitted effect of over 15% in size
Settings: HepG2 caspase-3/7 activation, Caspase-Glo luminescence, 17 h; series mostly up to 92.4 µM; caspase activation: at the top concentration
Description: National Center for Advancing Translational Sciences [NCATS] NIH Chemical Genomics Center [NCGC] U.S. Environmental Protection Agency [EPA] National Institutes of Environmental Health Sciences [NIEHS] National Toxicology Program [NTP] Assay overview: Apoptosis is a process of programmed cell death and plays a central role in the development of multicellular organisms. It is a highly regulated process and induces cell death by activating caspases, which are the members of cysteine aspartic acid-specific protease (caspase) family. Caspases involved in apoptosis are classified by their mechanism of action as initiator caspases (caspase-2, -8, -9 and -10) and executioner caspases (caspase-3, -6, and -7). Inhibition of apoptosis results in number of cancers, autoimmune diseases, inflammatory diseases and viral infection. To identify small molecule compounds that induce apoptosis, a homogeneous, luminescent Caspase-Glo 3/7 assay was used. Wild type HepG2 cells were used to screen Tox21 libraries for identifying caspase-3/7 activity inducers.
Assay Protocol Summary: HepG2 cells were dispensed at 2,000 per well in 5uL of culture medium into white solid bottom 1536-well plates (Corning Life Sciences, Corning, NY) using a Multidrop Combi (Thermo Scientific, Waltham, MA) dispenser. The assay plates were incubated at 37 C and 5% CO2 for 5hr, and then 23nL of compounds dissolved in DMSO and positive control were transferred using a Pintool station (Wako, San Diego, CA). The assay plates were incubated at 37C and 5% CO2 for 17hr. For caspase-3/7 activity read, 4uL of Caspase-Glo 3/7 reagent (Promega Corporation, Madison, WI) was added to each well of the assay plates using Flying Reagent Dispenser (FRD, Aurora Discovery, San Diego, CA) and incubated the assay plates at room temperature for 30min. The luminescence signal was quantified using a ViewLux plate reader (Perkin Elmer, Shelton, CT).
Potency is the fitted concentration of half-maximal effect.

Row | Compound | Potency | caspase activation
1 | NC(N)=Nc1nc(CSCC/C(N)=N/S(N)(=O)=O)cs1 | inactive | 
2 | c1cnc2cc3c(cc2n1)C1CNCC3C1 |  | -0.598% [at 42.5 µM]
3 | CC(=O)OCCOCCOCCOC(C)=O | inactive | 
4 | CCCN[C@H]1CCc2nc(N)sc2C1 | inactive | 
5 | NC(=Nc1ccccc1)Nc1ccccc1 |  | 0.607%
6 | CC(C)(C)c1cc(C(C)(C)C)c(O)c(C(C)(C)C)c1 |  | 5.87%
7 | CN1C(=O)c2ccc([N+](=O)[O-])cc2C1=O |  | 0.149%
8 | N[C@@H]1CONC1=O |  | -2% [at 42.5 µM]
9 | CC(C)CCCCCCc1ccc(O)cc1 | 55.4 µM (active) and 68.6 µM (active) | 
10 | Cc1cccc(O)c1C | inactive | 
11 | CC(=O)O[C@]1(C(C)=O)CC[C@H]2[C@@H]3C[C@H](C)C4=CC(=O)CC[C@]4(C)[C@H]3CC[C@@]21C | inactive | 
12 | CCC(=O)/C=C/C1C(C)=CCCC1(C)C (stereo not given) | inactive | 
13 | CC(=O)OCC1=C(C(=O)O)N2C(=O)[C@@H](NC(=O)Cc3cccs3)[C@H]2SC1 |  | 0.744% [at 42.5 µM]
14 | O=C(O)c1cn(-c2ccc(F)cc2)c2cc(N3CCNCC3)c(F)cc2c1=O | inactive | 
15 | O=C(O)Cn1cnnn1 |  | -0.339% [at 42.5 µM]
16 | O=C1CC2(CCCC2)CC(=O)N1CCCCN1CCN(c2ncccn2)CC1 | inactive | 
17 | C=CC(=O)OCCCCCCOC(=O)C=C | inactive | 
18 | Oc1ccc(Cl)cc1Cc1cc(Cl)ccc1O | inactive | 
19 | CC(C)CCOCc1ccccc1 |  | 0.384%
20 | CO[Si](OC)(OC)c1ccccc1 |  | -1.34%

Row | Compound | Potency | caspase activation
21 | COC(=O)[C@H]1[C@H]2C[C@@H]3c4[nH]c5cc(OC)ccc5c4CCN3C[C@H]2C[C@@H](OC(=O)c2cc(OC)c(OC)c(OC)c2)[C@@H]1OC | inactive | 
22 | Cc1scc2c1N(C(=O)CN1CCN(C)CC1)c1ccccc1NC2=O |  | 0.0908% [at 42.5 µM]
23 | O=S(=O)(O)c1ccc2nc(-c3ccccc3)[nH]c2c1 | inactive | 
24 | CCCCC/C=C/CC1CC(=O)OC1=O (stereo not given) |  | -1.14%
25 | CC[C@H]1CN2CCc3cc(OC)c(OC)cc3[C@@H]2C[C@@H]1C[C@H]1NCCc2cc(OC)c(OC)cc21 |  | 1.11% [at 42.5 µM]
26 | O=C(Nc1ccccc1SSc1ccccc1NC(=O)c1ccccc1)c1ccccc1 | inactive | 
27 | OCC(CO)N[C@H]1C[C@](O)(CO)[C@@H](O)[C@H](O)[C@H]1O |  | 0.0513% [at 42.5 µM]
28 | Cc1ccc(S(=O)(=O)Oc2ccc(N=Nc3ccc(-c4ccc(N=Nc5c(O)ccc6cc(S(=O)(=O)O)cc(S(=O)(=O)O)c56)c(C)c4)cc3C)cc2)cc1 | inactive | 
29 | CC(N)=O |  | 0.011% [at 240 µM]
30 | CC1=C(C=O)C(C)(C)CC=C1 |  | 1.34%
31 | CCCCN(CCO)CCCC |  | 0.161%
32 | Nc1nc2ccccc2[nH]1 | inactive | 
33 | COC(=O)/C=C/c1ccccc1 | inactive | 
34 | CCCCCC(=O)O[C@]1(C(C)=O)CC[C@H]2[C@@H]3CCC4=CC(=O)CC[C@]4(C)[C@H]3CC[C@@]21C | inactive | 
35 | CC(COc1ccccc1)N(CCCl)Cc1ccccc1 (stereo not given) | inactive | 
36 | CCCCC(CC)COC(=O)CC(C(=O)OCC(CC)CCCC)S(=O)(=O)O (stereo not given) | inactive | 
37 | C#CC(C)(CC)OC(=O)c1ccccc1C(=O)O (stereo not given) |  | -0.412% [at 42.5 µM]
38 | CCC[C@H](N[C@@H](C)C(=O)N1[C@H](C(=O)O)C[C@@H]2CCCC[C@@H]21)C(=O)OCC | inactive | 
39 | Cc1occc(=O)c1OC(=O)C(C)C |  | -0.284%
40 | O=C(OCc1ccccc1)c1ccc(O)cc1 | inactive | 
